TSHR antag = Antagonists of the Thyroid Stimulating Hormone Receptor: HTS campaign | Thyrotropin receptor (Homo sapiens), P16473 | TSHR-expressing cells, TSH-stimulated cAMP HTRF, 2 h; active compounds read low | activity change, negative = inhibition, % at 11.5 µM | actives 0.2% (n = 330,000);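 active = activity change below a set negative limit, meaning inhibition stronger than a set level, cut at about -70% in these data; inconclusive = activity change between two set negative limits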; also: % is scaled to controls: 0 for no effect and ±100 for the full control effect
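TSHR-expressing cells, 200/well, pre-treated with compound, then stimulated with EC80 TSH (4nM final) for 2 hours at 37 deg C. cAMP measured by competitive HTRF: anti-cAMP cryptate antibody in lysis buffer plus cAMP-d2, read after 30 minutes at room temperature.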
S-ASM inh = Inhibitors of Secretory Acid Sphingomyelinase (S-ASM): qHTS. placental ASM, HMU-PC fluorogenic substrate, 60 min. Potency, µM (titrated, usually from 57.5 µM), for the others: top-dose activity change, negative = inhibition, actives largely listed as inhibitors. AID 504937, 2011. actives 0.006% (n = 340,000); active = well fitted inhibition curve with a large enough effect; inconclusive = small, poorly fitted or top-dose-only effect; inactive = no such curve, though single readings can be large or run the other way; also: potency is read from the fitted curve at half-maximal effect
Target sequence (P17405 47-631 limits assumed): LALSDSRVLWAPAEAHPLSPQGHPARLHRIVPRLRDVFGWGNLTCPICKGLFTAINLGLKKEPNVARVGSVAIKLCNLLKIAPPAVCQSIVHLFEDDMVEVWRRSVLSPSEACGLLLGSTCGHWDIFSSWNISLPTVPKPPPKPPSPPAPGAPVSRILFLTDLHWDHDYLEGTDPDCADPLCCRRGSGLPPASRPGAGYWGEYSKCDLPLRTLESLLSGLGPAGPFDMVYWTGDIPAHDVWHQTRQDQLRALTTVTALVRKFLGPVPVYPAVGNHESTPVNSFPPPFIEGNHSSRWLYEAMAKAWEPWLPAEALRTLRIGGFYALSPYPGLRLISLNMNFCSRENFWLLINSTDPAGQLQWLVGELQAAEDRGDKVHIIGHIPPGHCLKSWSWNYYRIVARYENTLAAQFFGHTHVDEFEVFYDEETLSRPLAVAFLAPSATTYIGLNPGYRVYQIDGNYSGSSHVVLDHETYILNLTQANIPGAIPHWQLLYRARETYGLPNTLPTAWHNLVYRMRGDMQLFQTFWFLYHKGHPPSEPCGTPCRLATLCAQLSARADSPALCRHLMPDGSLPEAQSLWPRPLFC
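Human placenta-derived ASM preincubated with compound 10 min at room temperature, then reacted with 9 uM (final) fluorogenic HMU-PC substrate for 60 min at 37 C. Stop solution raises pH to 10; fluorescence read at Ex 386/Em 447 nm.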
gsp agonist = qHTS for Agonist of gsp, the Etiologic Mutation Responsible for Fibrous Dysplasia/McCune-Albright Syndrome: qHTS | gsp mutant cells, cAMP HTRF, 30 min | Potency, µM (series often up to 76.9 µM), for inactives: top-dose activation (cAMP increase), hits mostly activators | actives 0.13% (n = 340,000); active = well fitted activation curve with a large enough effect; inconclusive = small, poorly fitted or top-dose-only effect, or another doubt; inactive = no such curve, though single readings can be large or run the other way; cell line not stated here;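 also: phosphodiesterase inhibitor Ro 20-1724 added with compounds to block cAMP breakdown; potency is read from the fitted curve at half-maximal effect; nearly all actives have a fitted effect of over 60% in size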
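Cells stably selected in G418 were plated at 2000/well, grown 16-24 hr, then given compounds in DMSO with the PDE inhibitor […] (300 uM solution added) for 30 min at 37C; cAMP was read by HTRF.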
gsp antag = qHTS for Antagonists of gsp, the Etiologic Mutation Responsible for Fibrous Dysplasia/McCune-Albright Syndrome: qHTS; gsp-mutant cells, cAMP HTRF, 30 min; Potency, µM (doses to about 76.9 µM), for inactives: at the top dose activity change, negative = inhibition, hits mostly inhibitors; actives 0.4% (n = 340,000); AID 624288, 2012; calls by dose curve; cell line not stated here;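 also: intracellular cAMP measured with PDE inhibitor Ro 20-1724 present during compound exposure; potency is read from the fitted curve at half-maximal effect; % is scaled to controls: 0 for no effect and ±100 for the full control effect; nearly all actives have a fitted effect of over 65% in size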
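Cells in G418 medium, seeded 16-24 h, 37C; buffer exchange to DPBS + 1 mM CaCl2, 0.5 mM MgCl2, 0.05% BSA; cpds in DMSO + […] (300 uM stock), 30 min 37C; HTRF cAMP detection.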
The depositor's hits bear a star; [ ] = another dose, or the depositor's remark. Only some compounds are listed: those with a hit (about 0.63% of all), similar ones and a draw of the others.

`COC(=O)C1=C(c2ccc(-c3ccccc3)c(F)c2)C[C@@H]2CC[C@H]1N2C(=O)NCCCOC(C)C` gave TSHR antag -83*, S-ASM inh -13%, gsp agonist -39% and gsp antag 28%.
Screening N#CC(C#N)=NNc1ccc(-n2ccc(C(F)(F)F)n2)cc1 returned TSHR antag -76*, S-ASM inh -12%, gsp agonist inconclusive and gsp antag 32µM*.
Screening CCOP(=S)(OCC)Oc1cc(C)oc(=O)c1 returned TSHR antag -70*, S-ASM inh 3%, gsp agonist 14% and gsp antag 4%.
FC(F)(F)c1cccc(CC2CN(Cc3ccccc3)Cc3ccccc3N2c2cc(Cl)cc(Cl)c2)c1 (stereo unspecified) was read as gsp agonist -44%.
Screening CN(C)c1ccc(/C=C/C=C/c2sc3ccccc3[n+]2C)cc1 returned TSHR antag -13, S-ASM inh -1%, gsp agonist -122% and gsp antag 28µM*.
Screening Cc1[nH]c(=S)c(C#N)c2c1CCCC2 returned TSHR antag 7, S-ASM inh 0%, gsp agonist 14µM* and gsp antag 2%.
`CCN(CC)S(=O)(=O)c1ccc(NN=C(C#N)C#N)cc1` gave TSHR antag -70*, S-ASM inh -10%, gsp agonist 6% and gsp antag -30%.
Screening COc1cc(N2C(=O)CC(=O)NC2=O)cc(OC)c1OC returned TSHR antag -130*, S-ASM inh 1%, gsp agonist 2%[15.4 µM] and gsp antag -5%.
Screening C[C@@H]1O[C@@H](O[C@@H]2C=C3CCC4C(CC[C@]5(C)[C@@H](c6ccc(=O)oc6)CC[C@]45O)[C@@]3(C)CC2)[C@H](O)[C@H](O)[C@H]1O (stereo partly specified) returned TSHR antag -74*, S-ASM inh 0% and gsp antag -1%.
For O=C1NC(=O)N(Cc2ccccc2)C(=O)/C1=C/C=C/c1ccco1 the results were TSHR antag -5, S-ASM inh 0%, gsp agonist 19% and gsp antag 50µM*.
Cc1ccc(-n2c(C)nc3ccccc3c2=O)c(C)c1 was read as TSHR antag -72*, S-ASM inh -2%, gsp agonist -11% and gsp antag -9%.
For COc1ccccc1OCCCn1cc(C(=O)C2CC2)c2ccccc21 the results were TSHR antag -7, S-ASM inh -4%, gsp agonist 4%[15.4 µM] and gsp antag 45µM*.
CCOc1ccc(N2C(=O)CC(=O)NC2=O)cc1 was read as TSHR antag -2, S-ASM inh -2%, gsp agonist -2%[15.4 µM] and gsp antag -4%.
`C[Se]C[C@H](N)C(=O)O` gave TSHR antag 10.
Screening COc1ccccc1OCCCn1cc(C(C)=O)c2ccccc21 returned TSHR antag -10, S-ASM inh 3%, gsp agonist 4%[15.4 µM] and gsp antag inconclusive.
C[C@H](CO)N1C[C@H](C)[C@H](CN(C)C(=O)N[C@H](C)c2ccccc2)OCc2ccccc2-c2c(n(C)c3ccccc23)C1=O was read as gsp agonist -34%.
For C[C@@H]1O[C@@H](O[C@H]2C[C@@H](O)[C@]3(CO)[C@@H]4C(CC[C@]3(O)C2)[C@@]2(O)CC[C@H]([C@@H]3COC(=O)C3)[C@@]2(C)C[C@H]4O)[C@H](O)[C@H](O)[C@H]1O (stereo partly specified) the results were TSHR antag -47.
`C[C@@H]1CN([C@@H](C)CO)C(=O)CCCn2nncc2CO[C@@H]1CN(C)C(=O)Nc1ccc(N2CCCCC2)cc1` gave gsp agonist 20%.
CN1C(=O)C(=Cc2ccc(N3CCCCCC3)cc2)C(=O)N(C)C1=O was read as TSHR antag 5, S-ASM inh -3%, gsp agonist -2%[15.4 µM] and gsp antag 35µM*.
CC(=O)OCC1=C(C(=O)O)N2C(=O)[C@@H](NC(=O)CCC[C@@H](N)C(=O)O)[C@H]2SC1 was read as TSHR antag -6.
For Cc1cc(=O)oc2c3c(cc(OCC(=O)N4CCC[C@H]4C(=O)O)c12)OC(C)(C)CC3 the results were TSHR antag -9, S-ASM inh 107% and gsp antag 6%.
CC(=NCCc1ccccc1)c1c(O)n(C)c(=O)n(C)c1=O was read as TSHR antag 1, S-ASM inh 0%, gsp agonist 8%[15.4 µM] and gsp antag -5%.
For Cn1c(O)c(Cc2ccc(OCc3ccccc3)cc2)c(=O)n(C)c1=O the results were TSHR antag 8, S-ASM inh 2%, gsp agonist -7% and gsp antag 7.1µM*.
For CCOP(=S)(OCC)Oc1cc(C)oc(=O)c1Cl the results were TSHR antag 12, S-ASM inh -1%, gsp agonist 20% and gsp antag 6%.
CCC1C=CC=CC[C@H](C)[C@@H](O)[C@](C)(O)C(=O)[C@@H](C)[C@H](O)[C@@H](C)C(=O)[C@H](C)[C@@H](O)[C@H](C)C=CC(=O)OC2[C@@H](C)C(CC1)OC1(CC[C@@H](C)C(C[C@H](C)O)O1)[C@@H]2C (stereo partly specified) was read as TSHR antag -80*.
`COc1ccc(OC)c(CNC(=O)CCS(=O)(=O)c2ccc3c(c2)oc(=O)n3C)c1` gave TSHR antag -10, S-ASM inh -2%, gsp agonist inconclusive and gsp antag 6%.
`Cc1cccc(C)c1NC(=O)CN(C)CC(=O)Nc1ccc(C#N)c(Cl)c1` gave TSHR antag 13, S-ASM inh -3%, gsp agonist inconclusive and gsp antag 8%.
`Cc1cc(C)n(-c2ccc(NN=C(C#N)C#N)cc2)n1` gave TSHR antag -29, S-ASM inh -13%, gsp agonist -1% and gsp antag inconclusive.
For COC(=O)C1=C(c2ccc(-c3ccccc3)c(F)c2)C[C@@H]2CC[C@H]1N2C(=O)NCCc1ccccc1 the results were TSHR antag -71*, S-ASM inh -15%, gsp agonist -5% and gsp antag -13%.
`CC[N+](CC)(CC)CC` gave TSHR antag -11, S-ASM inh -5% and gsp antag 35µM*.
Screening Cc1ccc(-n2c(C)nc3ccccc3c2=O)cc1C returned TSHR antag 5, S-ASM inh 0%, gsp agonist -3% and gsp antag 5%.
Screening COc1ccc(S(=O)(=O)N(C)C[C@H]2OCCCC[C@@H](C)Oc3ccc(N(C)C)cc3C(=O)N([C@H](C)CO)C[C@@H]2C)cc1 returned gsp agonist -46%.

Assay outcomes deposited in PubChem by National Center for Advancing Translational Sciences (NCATS).
